TDP1 cell CPT: growth inhibition of DT40 Tdp1-/-;hTDP1 cells with camptothecin (screen for TDP1 inhibitors) | Potency, µM (series often up to 46.2 µM), for inactives: top-dose activity change, negative = growth inhibition, actives largely listed as inhibitors | chicken DT40 Tdp1-/-;hTDP1 cells + 20 nM CPT, ATP luminescence, 48 h | 420,000 tested, 12% active; further: potency means the concentration at half of the fitted maximal effect; nearly all actives have a fitted effect of over 55% in size
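Chicken DT40 Tdp1-/- cells stably complemented with human TDP1 were seeded at 400 cells/well in medium containing 20 nM camptothecin, exposed to pin-transferred compounds, and grown at 37 °C for at least 48 hr. Viability was read as ATP luminescence.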
Gal4-VP16 FLuc: counter-screen for ROR gamma inhibitors: Gal4-VP16 reporter | Drosophila S2 Gal4-VP16 UAS-luciferase, luminescence, 20 h | Potency, µM (highest dose often 53.6 µM), for inactives: at the top dose activity, negative = inhibition, most hits filed as inhibitors | 310,000 tested, 3.5% active;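 further: Gal4-VP16 expression switched on by copper sulfate through the metallothionein promoter; potency means the concentration at half of the fitted maximal effect; nearly all actives have a fitted effect of over 50% in size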
TDP1 cell noCPT: qHTS for Inhibitors of human tyrosyl-DNA phosphodiesterase 1 (TDP1): qHTS in cells in absence of CPT. 420,000 tested, 15% active. DT40 Tdp1-/- hTDP1 cells, no CPT, ATP luminescence, 48 h. Potency, µM (titrated, usually from 46.2 µM), for inactives: at the highest dose activity change, negative = growth inhibition, most hits filed as inhibitors; further: potency means the concentration at half of the fitted maximal effect; nearly all actives have a fitted effect of over 55% in size
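A cellular qHTS used chicken DT40 cells lacking endogenous Tdp1 but carrying stably transfected human TDP1. Compounds were applied without camptothecin, and cell growth kinetics were judged by ATP-dependent luminescence after ≥48 hr.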
ELG1 DNA repair: inhibitors of ELG1-dependent DNA repair in HEK293T cells. Potency, µM (series often up to 46.1 µM), inactives show at the top dose activity change, negative = inhibition, most hits filed as inhibitors. HEK293T ELG1-luciferase reporter, luminescence, 16 h; DNA damage induced by 5-fluorouridine. 330,000 tested, 2.3% active; further: potency means the concentration at half of the fitted maximal effect; nearly all actives have a fitted effect of over 55% in size
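Cells (2,000 per well) received 5-fluorouridine plus test compound or DMSO and were incubated 16 hr at 37 °C, 5% CO2. Luciferase activity was read by luminescence 30 min after ONE-Glo addition; signal suppression marked inhibition of damage-induced ELG1 function.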
IL1B secr inh: inhibitors of inflammasome signaling (IL-1 beta secretion); THP-1 LPS/ATP IL-1B secretion, AlphaLISA, 16 h; active compounds read low; activity change, % at 57.5 µM; 360,000 tested, 4.7% active; AID 743279; in the data active means activity change below about -50%; inconclusive means mostly about -30% to -49%
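THP-1 cells pretreated 1 hr with compounds (up to 57.5 uM final), then stimulated with LPS (250 ng/mL final) plus ATP (1.25 mM final); secreted IL-1B measured by AlphaLISA after 16 hr, decreased signal indicating inhibition.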
RORgamma inh: blocks mouse ROR gamma transcriptional activity; P51450; Drosophila S2 Gal4-RORgamma UAS-luciferase reporter, 20 h; Potency, µM (doses to about 53.6 µM), for the others: at the highest dose activity change, negative = inhibition, most hits filed as inhibitors; 310,000 tested, 5.4% active; AID 2551; further: potency means the concentration at half of the fitted maximal effect; nearly all actives have a fitted effect of over 60% in size
Target sequence (P51450 whole entry, looked up, the tested form may be a part): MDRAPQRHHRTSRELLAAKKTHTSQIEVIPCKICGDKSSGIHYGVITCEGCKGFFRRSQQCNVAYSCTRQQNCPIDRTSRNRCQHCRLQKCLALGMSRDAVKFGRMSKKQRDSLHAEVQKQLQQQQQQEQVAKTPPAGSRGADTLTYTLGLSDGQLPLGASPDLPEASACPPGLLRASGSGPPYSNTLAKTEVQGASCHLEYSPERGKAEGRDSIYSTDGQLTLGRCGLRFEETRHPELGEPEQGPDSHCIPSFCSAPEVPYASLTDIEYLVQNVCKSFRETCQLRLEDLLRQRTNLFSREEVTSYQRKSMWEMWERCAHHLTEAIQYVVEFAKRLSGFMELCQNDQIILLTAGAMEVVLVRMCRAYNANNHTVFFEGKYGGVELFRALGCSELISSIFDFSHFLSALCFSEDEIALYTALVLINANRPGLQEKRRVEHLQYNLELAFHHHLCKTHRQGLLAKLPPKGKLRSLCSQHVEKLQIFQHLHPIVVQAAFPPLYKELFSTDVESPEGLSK
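Using a luciferase readout, inhibitors were identified by reduced reporter activity in Drosophila cells coexpressing a copper-inducible Gal4–ROR gamma fusion and UAS-driven Photinus luciferase, incubated 20 hr after 700 uM copper sulfate.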
The depositor's hits bear a star; ? = inconclusive; / = no result given; [ ] = remark or other dose. Hits are enriched below; roughly 21% of the tested compounds scored in any of these assays. Unless noted, the call rests on the fitted dose curve; in most records, active means well fitted curve in the direction sought with a large enough effect; inconclusive means small, poorly fitted or top-dose-only effect, or another doubt; inactive means no such curve, though single readings can be large; an effect the other way counts as inactive or inconclusive. On the % scale 0 is the no-effect control and ±100 the full control effect.

SMILES	TDP1 cell CPT	Gal4-VP16 FLuc	TDP1 cell noCPT	ELG1 DNA repair	IL1B secr inh	RORgamma inh
CC(=O)NCc1ccc(C(=O)CCl)s1	0.52µM*	7.1µM*	1.2µM*	?	-17	11µM*
CCOC(=O)c1c(N)sc2c1CCC1C(=O)N(C3CCCCC3)C(=O)C21 (configuration not stated)	?	24%	26µM*	?	-19	?
CC(C)c1cnc2c(c1SCC(=O)Nc1ccc(C(N)=O)cc1)c(=O)n(C)c(=O)n2C	-28%	/	?	/	/	/
C/C(CCC(C)C)=N\NC(=S)NCc1ccccc1	?	?	?	-3%	0	4µM*
O=C(C[n+]1ccccc1)c1ccc(I)cc1	-20%	/	?	/	/	/
COc1ccc(/C=N/Nc2cc(C)nc3ccc(OC)cc23)c(OC)c1	12µM*	10µM*	5.8µM*	?	-104*	11µM*
COc1cccc(C2=NN(C(=O)c3cccs3)C(O)(C(F)(F)F)C2)c1 (configuration not stated)	?	3%[10 µM]	18µM*	?	-72*	27%
Cc1cc(C)c2nc(-c3ccccn3)cc(C(=O)n3cccn3)c2c1	?	-6%	18µM*	-8%	0	7%
O=C(O)c1cc(-c2ccc3c(c2)OCO3)nc2ccccc12	?	-12%	-25%	?	28	-5%
Cc1ccc(-c2noc(C3CCCN(C(=O)c4ccc(C(C)(C)C)cc4)C3)n2)o1 (configuration not stated)	?	?	18µM*	?	-28	?
Clc1ccc(OCCN2CCCCC2)cc1Cl	-21%	5%	?	-6%	35	-2%
CCC1=NN(C(=O)Cc2ccccc2)C(O)(c2ccncc2)C1 (configuration not stated)	-3%	?	0%	-6%	13	0%
CCCN(CCC)C(=O)Cn1nnc2sc(-c3ccccc3)cc2c1=O	-3%	/	-1%	/	/	/
CCN(CC)CCCNC(=O)c1nn(-c2ccc(OC)cc2)c(=O)c2c1c1ccccc1n2C	4%	/	7%	/	/	/
Cc1cccn2c(=O)c(/C=C(\C#N)c3nc4ccccc4s3)c(Oc3ccc(Br)cc3)nc12	7.3µM*	/	6.5µM*	/	/	/
C=CCn1c(SCc2ccc(C#N)cc2)nnc1-c1cccc(OC)c1	?	-7%	?	?	-10	19%
Cc1cccc(-n2c3nc(=O)[nH]c(=O)c-3cc3c(Cl)cccc32)c1C	0.82µM*	/	0.58µM*	/	/	/
CCOc1cc2[nH]c(=S)n(CCCOC)c(=O)c2cc1OCC	-6%	?	?	-8%	4	11µM*
O=C(Nc1ccc(C(=O)O)cc1)Nc1cccc([N+](=O)[O-])c1	-8%	-3%	-18%	11%	24	1%
CC(C)c1ccc(OCC(=O)N(c2ccccn2)C2CCCCC2)cc1	?	-84%	15µM*	-7%	-11	?
CCCCc1ccc(NC(=O)COC(=O)c2ccccc2OCC(=O)Nc2ccc(Br)cc2)cc1	11µM*	/	?	/	/	/
COc1ccc(CNC(=O)CN2C(=O)C(c3ccccc3)Oc3cccnc32)cc1 (configuration not stated)	-16%	-2%	?	7%	-9	16%
CCOc1ccc(N/C(=N/c2nc(C)cc(C)n2)NC(=O)CC)cc1	?	1%	?	18µM*	0	-19%
Cc1nc(-c2cccc(NC(=O)c3ccc(-n4nccc4C)cc3)c2)cs1	?	/	21µM*	?	-84*	/
COc1ccc2[nH]c3c(=O)n(CCCCC(=O)NCCC(C)C)c(=S)[nH]c3c2c1	15µM*	-9%	21µM*	0%	-5	-5%
SMILES	TDP1 cell CPT	Gal4-VP16 FLuc	TDP1 cell noCPT	ELG1 DNA repair	IL1B secr inh	RORgamma inh
CCc1nc(OCc2ccco2)c2sc3nc4c(cc3c2n1)COC(C)(C)C4	26µM*	-21%	16µM*	?	4	?
COc1cccc(NC(=O)Cn2c(=O)n(Cc3ccc(F)cc3)c(=O)c3sc4ccccc4c32)c1	?	/	-18%	/	/	/
CCOc1ccc(NC(=O)CSc2nc3c(oc4ccccc43)c(=O)n2CCOC)cc1	-30%	/	-13%	/	/	/
Cc1cccc(CNC(=O)c2cnc3sc(N4CCCCCC4)nn3c2=O)c1	-16%	/	-9%	/	/	/
Cc1nn(-c2cc(N3CCCC3)ccc2[N+](=O)[O-])c(=O)c2ccccc12	-21%	6%	?	11%	16	-13%
S=C(NCCCCNC(=S)NCc1ccccc1)NCc1ccccc1	?	-16%	?	-1%	-11	?
CC(C)(C)Nc1nc(SCC(=O)Nc2ccccc2Cl)nc(N2CCOCC2)n1	?	-1%	-26%	?	-13	-33%
c1cncc(-c2cc(-n3ccnc3)ncn2)c1	?	2%	-14%	/	/	15%
CC(=O)Nc1ccc(/C=C/c2nc(-c3ccccc3O)n[nH]2)cc1	?	-5%	29µM*	?	2	1%
COc1ncnc2c1ncn2CCCNC1CCN(Cc2ccccc2)CC1	6%	/	?	/	?	/
CSc1nc2ccc(NC(=O)c3c(-c4ccccc4)noc3C)cc2s1	-3%	-1%	?	?	-65*	8%
Cc1ccc2c(c1)sc[n+]2Cc1ccccc1	13µM*	-13%	13µM*	?	13	?
O=C(NNC(=O)c1cc(-c2ccccc2)nn1-c1ccccc1)c1ccccc1	-11%	?	?	14%	-97*	?
COc1ccc(Cc2c(C)nn(-c3nc(C)c(C(=O)Nc4ccc(C)cc4C)s3)c2C)cc1	-4%	/	-10%	/	/	/

Source: PubChem BioAssay
